These results are taken from the supplement of paper PMC6522484.

For assay [1], the system named is DLD1. Briefly: cell viability (CellTiter-Glo) relative to plate median (fraction of plate median); higher = more viable cells. As to conditions: 5 µM; treatment time 24 h; reporter: 7TFP. The method, boiled down:
(§1)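 Colorectal cancer lines with stably integrated lentiviral TCF/Wnt firefly luciferase reporters received library compounds at a final 5 µM, 24 h after seeding into 384-well plates, for a 24 h exposure. Reported figures are plate-median-normalised firefly luciferase or CellTiterGlo luminescence per well. They average two independent replicates.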

In assay [2] the test system is HCT116. Described as above. As to conditions: 5 µM; treatment time 24 h; reporter: TCF4/Wnt. The method, boiled down:
as §1

Assay [3] concerns SW480. The description is as above. The settings on record: 5 µM; treatment time 24 h; reporter: 7TFP. In short, it runs like this:
as §1

The subject of assay [4] is DLD1. Briefly: TCF/Wnt firefly luciferase reporter signal relative to plate median (fraction of plate median); higher = higher Wnt reporter signal. As to conditions: 5 µM; treatment time 24 h; reporter: 7TFP. The method, boiled down: as §1
Assay [5] has as its system SW480. Described as above. As to conditions: 5 µM; treatment time 24 h; reporter: 7TFP. In short, it runs like this:
as §1

± gives the standard deviation of the averaged measurements.

As for `OC(CCN1CCCCC1)(c1ccccc1)c1ccccc1`, the cell viability in assay [1] came out at 0.982 ± 0.068; in assay [2], 0.916 ± 0.051; in assay [3], 1.02 ± 0.014. The “TCF/Wnt firefly luciferase reporter signal” value in assay [4] came out at 0.834 ± 0.2; in assay [5], 0.878 ± 0.019.

With `CC(C)CCCC(C)N` (stereo not given), the cell viability in assay [1] was found to be 0.99 ± 0.012; in assay [2], 0.929 ± 0.031; in assay [3] it was 0.9345 ± 0.0092. Also, the results for the “TCF/Wnt firefly luciferase reporter signal” value in assay [4] and in assay [5] were 0.875 ± 0.03 and 0.9465 ± 0.0078, respectively.

On to `CN1CCN(C(c2ccccc2)c2ccccc2)CC1`, for which the cell viability was determined as 1.04 ± 0.021 in assay [1], 0.953 ± 0.018 in assay [2] and 1.07 ± 0.028 in assay [3]. In addition, the “TCF/Wnt firefly luciferase reporter signal” value stood at 0.977 ± 0.12 in assay [4] and 1.01 ± 0.12 in assay [5].

Consider `Nc1ccn([C@@H]2O[C@H](CO)[C@@H](O)[C@@H]2O)c(=O)n1`, for which the cell viability was found to be 0.987 ± 0.018 in assay [1], 0.849 ± 0.092 in assay [2] and 1.1 ± 0.064 in assay [3]. For the same compound, the “TCF/Wnt firefly luciferase reporter signal” value in assay [4] stood at 1.08 ± 0.11; in assay [5], 0.968 ± 0.14.

As for `CC(=O)Nc1ccc(S(=O)(=O)c2ccc(NC(C)=O)cc2)cc1`, the cell viability turned out to be 0.966 ± 0.1 in assay [1], 0.94 ± 0.012 in assay [2] and 0.931 ± 0.012 in assay [3]. Further, the figures for the “TCF/Wnt firefly luciferase reporter signal” value in assay [4] and in assay [5] were 1.09 ± 0.035 and 1.05 ± 0.042, respectively.

For `O=C(O)c1cccnc1`, the cell viability in assay [1] came out at 1.05 ± 0.042; in assay [2], 1.01 ± 0.11; in assay [3], 1.06 ± 0.05. In addition, the figures for the “TCF/Wnt firefly luciferase reporter signal” value in assay [4] and in assay [5] were 0.969 ± 0.039 and 0.976 ± 0.062, respectively.

As for `COc1cccc(/C=C/C(=O)O)c1C(C)C`, the cell viability in assay [1] turned out to be 0.981 ± 0.042; in assay [2], 1.03 ± 0.093; in assay [3], 1 ± 0.041. Also, the entries for the “TCF/Wnt firefly luciferase reporter signal” value in assay [4] and in assay [5] were 1.12 ± 0.26 and 1.03 ± 0.17, respectively.

In the case of `COC1=CC(=O)C(C(=O)c2ccccc2)=CC1=O`, the cell viability is 0.965 ± 0.015 in assay [1], 0.991 ± 0.028 in assay [2] and 0.975 ± 0.028 in assay [3]. Also, the “TCF/Wnt firefly luciferase reporter signal” value in assay [4] worked out at 1.03 ± 0.09; in assay [5], 1.04 ± 0.063.

Consider `CC(C)CCC[C@@H](C)[C@H]1CC[C@H]2[C@@H]3CC[C@@H]4C[C@H](O)CC[C@]4(C)[C@H]3CC[C@]12C`, for which the values for the cell viability in assay [1], in assay [2] and in assay [3] were 1.06 ± 0.028, 1.01 ± 0.033 and 1.02 ± 0.076, respectively. In addition, the “TCF/Wnt firefly luciferase reporter signal” value worked out at 0.985 ± 0.036 in assay [4] and 1.03 ± 0.07 in assay [5].

Turning to `CC1(C)[C@@H](O[C@H]2O[C@H](C(=O)O)[C@@H](O)[C@H](O)[C@H]2O[C@@H]2O[C@H](C(=O)O)[C@@H](O)[C@H](O)[C@H]2O)CC[C@]2(C)[C@H]3C(=O)C=C4[C@@H]5C[C@@](C)(C(=O)O)CC[C@]5(C)CC[C@@]4(C)[C@]3(C)CC[C@@H]12`, the cell viability came out at 1.04 ± 0.042 in assay [1], 1.14 in assay [2] and 1.02 ± 0.03 in assay [3]. Also, the “TCF/Wnt firefly luciferase reporter signal” value in assay [4] was 1.22 ± 0.13; in assay [5], 1.16 ± 0.092.

As to `CO[C@H]1C[C@H](O[C@H]2[C@H](C)[C@@H](O[C@@H]3O[C@H](C)C[C@H](N(C)C)[C@H]3O)[C@@H](C)C[C@@]3(CO3)C(=O)[C@H](C)[C@@H](O)[C@@H](C)[C@@H](C)OC(=O)[C@@H]2C)O[C@@H](C)[C@@H]1O`, the cell viability was found to be 0.97 ± 0.0028 in assay [1], 0.91 ± 0.087 in assay [2] and 0.915 ± 0.05 in assay [3]. Also, the “TCF/Wnt firefly luciferase reporter signal” value in assay [4] was 0.869 ± 0.05; in assay [5] it was 1.05 ± 0.1.

Regarding `Cc1cc2cc3c(C)cc(=O)oc3c(C)c2o1`, the cell viability in assay [1] stood at 1.07 ± 0.021; in assay [2] it was 0.954 ± 0.034; in assay [3], 1 ± 0.022. In addition, the “TCF/Wnt firefly luciferase reporter signal” value in assay [4] came to 1.14 ± 0.11; in assay [5], 0.895 ± 0.037.

With `Fc1ccc(C(c2ccc(F)cc2)N2CCN(C/C=C/c3ccccc3)CC2)cc1`, the cell viability came to 1.06 ± 0.042 in assay [1], 0.962 ± 0.069 in assay [2] and 1.06 ± 0.057 in assay [3]. The figures for the “TCF/Wnt firefly luciferase reporter signal” value in assay [4] and in assay [5] were 0.961 ± 0.18 and 0.917 ± 0.016, respectively.

With `CN(C)CC/C=C1/c2ccccc2Sc2ccc(Cl)cc21`, the cell viability in assay [1] turned out to be 0.835 ± 0.21; in assay [2], 0.98 ± 0.019; in assay [3], 0.934 ± 0.016. Besides, the “TCF/Wnt firefly luciferase reporter signal” value in assay [4] came to 1.07 ± 0.042; in assay [5], 0.967 ± 0.061.

Take `c1ccc2c(CC3=NCCN3)cccc2c1`: the cell viability amounted to 1.11 ± 0.035 in assay [1], 1.09 ± 0.028 in assay [2] and 1.09 ± 0.035 in assay [3]. The “TCF/Wnt firefly luciferase reporter signal” value came to 1.07 ± 0.12 in assay [4] and 0.984 ± 0.11 in assay [5].

Consider `FC(F)(F)C(Cl)Br` (stereo not given), for which the cell viability amounted to 0.964 ± 0.035 in assay [1], 0.898 ± 0.011 in assay [2] and 0.9715 ± 0.0035 in assay [3]. Also, the “TCF/Wnt firefly luciferase reporter signal” value in assay [4] was found to be 1.02 ± 0.028; in assay [5] it was 1.1 ± 0.092.

For the compound `COc1cc2c(=O)c(-c3ccc4c(c3)OCO4)coc2c(OC)c1OC`, the values for the cell viability in assay [1], in assay [2] and in assay [3] were 1.05 ± 0.05, 1.01 ± 0.073 and 1 ± 0.011, respectively. The “TCF/Wnt firefly luciferase reporter signal” value in assay [4] was found to be 0.94 ± 0.05; in assay [5], 0.922 ± 0.026.

With `CC1(O)CC2C(CC1O)C2(C)C` (stereo not given), the cell viability in assay [1] came to 0.946 ± 0.051; in assay [2], 0.998 ± 0.06; in assay [3] it was 0.953 ± 0.011. In addition, the “TCF/Wnt firefly luciferase reporter signal” value in assay [4] was determined as 0.91 ± 0.12; in assay [5] it was 0.848 ± 0.16.

Regarding `CC(C)=CCc1c2c(c3occ(-c4ccc(O)c(O)c4)c(=O)c3c1O)C=CC(C)(C)O2`, the cell viability in assay [1] turned out to be 0.997 ± 0.033; in assay [2], 1.04 ± 0.067; in assay [3], 1.03 ± 0.028. The “TCF/Wnt firefly luciferase reporter signal” value came to 0.996 ± 0.077 in assay [4] and 1.02 ± 0.021 in assay [5].

Turning to `CC(C)NC[C@@H](O)COc1cccc2ccccc12`, the cell viability in assay [1] is 1.09 ± 0.057; in assay [2], 1.06; in assay [3] it was 1.11 ± 0.11. For the same compound, the entries for the “TCF/Wnt firefly luciferase reporter signal” value in assay [4] and in assay [5] were 1.01 ± 0.021 and 1.01 ± 0.05, respectively.

On to `CC(=O)Nc1nnc(S(N)(=O)=O)s1`, for which the cell viability in assay [1] is 0.981 ± 0.055; in assay [2] it was 0.907 ± 0.11; in assay [3] it was 0.989 ± 0.016. In addition, the “TCF/Wnt firefly luciferase reporter signal” value in assay [4] stood at 0.865 ± 0.044; in assay [5] it was 1.09 ± 0.092.

On to `CC(CN(C)C)CN1c2ccccc2Sc2ccccc21` (stereo not given), for which the cell viability turned out to be 1 ± 0.12 in assay [1], 1.02 ± 0.065 in assay [2] and 1.06 ± 0.057 in assay [3]. Also, the “TCF/Wnt firefly luciferase reporter signal” value in assay [4] was 0.997 ± 0.15; in assay [5], 1.08 ± 0.071.

For the compound `CO/N=C(\C(=O)N[C@@H]1C(=O)N2C(C(=O)OCOC(=O)C(C)(C)C)=C(/C=C\c3scnc3C)CS[C@H]12)c1csc(N)n1`, the cell viability was found to be 1.025 ± 0.0071 in assay [1], 0.985 ± 0.0042 in assay [2] and 0.901 ± 0.0071 in assay [3]. For the same compound, the “TCF/Wnt firefly luciferase reporter signal” value in assay [4] stood at 0.809 ± 0.029; in assay [5], 0.854 ± 0.14.

For the compound `CCOC(=O)C(C)(C)Oc1ccc(Cl)cc1`, the cell viability came out at 1.01 ± 0.021 in assay [1], 0.981 ± 0.0071 in assay [2] and 0.971 ± 0.055 in assay [3]. The results for the “TCF/Wnt firefly luciferase reporter signal” value in assay [4] and in assay [5] were 1.24 ± 0.021 and 1.04 ± 0.035, respectively.

Turning to `O=C(O)C1CCCNC1` (stereo not given), the cell viability in assay [1] was determined as 0.994 ± 0.023; in assay [2] it was 1 ± 0.071; in assay [3] it was 0.948 ± 0.067. Moreover, the “TCF/Wnt firefly luciferase reporter signal” value in assay [4] came to 1.03 ± 0.065; in assay [5], 0.938 ± 0.13.

Turning to `CCOc1ccc2c(c1)C(C)=CC(C)(C)N2`, the cell viability in assay [1] was 1 ± 0.071; in assay [2], 0.91 ± 0.09; in assay [3], 1.01 ± 0.035. Moreover, the “TCF/Wnt firefly luciferase reporter signal” value in assay [4] came to 0.775 ± 0.12; in assay [5], 0.899 ± 0.056.

`O=C1C(O)=C(O)C(=O)C(O)=C1O`: the cell viability in assay [1] turned out to be 0.96 ± 0.03; in assay [2] it was 0.997 ± 0.1; in assay [3], 0.944 ± 0.015. The results for the “TCF/Wnt firefly luciferase reporter signal” value in assay [4] and in assay [5] were 0.829 ± 0.011 and 0.822 ± 0.056, respectively.

For the compound `N=c1ccn2c(n1)O[C@H]1[C@H](O)[C@@H](CO)O[C@H]12`, the cell viability in assay [1] came to 1.16 ± 0.078; in assay [2], 0.942 ± 0.034; in assay [3] it was 1.15 ± 0.028. In addition, the “TCF/Wnt firefly luciferase reporter signal” value in assay [4] was 1.08 ± 0.11; in assay [5], 1.1.

In the case of `COc1ccc([C@H]2Oc3cc(OC)cc(OC)c3C[C@H]2O)cc1`, the cell viability in assay [1] worked out at 1 ± 0.029; in assay [2], 0.941 ± 0.098; in assay [3], 0.9645 ± 0.005. In addition, the “TCF/Wnt firefly luciferase reporter signal” value in assay [4] was determined as 0.923 ± 0.046; in assay [5], 1.03 ± 0.052.

`CCCc1cc(=O)[nH]c(=S)[nH]1`: the cell viability in assay [1] was determined as 0.959 ± 0.033; in assay [2], 1.065 ± 0.0071; in assay [3] it was 0.998 ± 0.031. For the same compound, the “TCF/Wnt firefly luciferase reporter signal” value in assay [4] was found to be 0.98 ± 0.057; in assay [5] it was 1.02 ± 0.028.
